KinaseGlo FLuc: Counterscreen for Luciferase (Kinase-Glo TM) Inhibition | Kinase-Glo luciferase, ATP luminescence, 8 min | 200,000 compounds, 0.28% hits | Luciferin 4-monooxygenase (Photuris pensylvanica), Q27757 | Potency, µM (titrated, usually from 38.3 µM), for inactives: at the highest dose activity change, negative = inhibition, usual class: inhibitors; active means well fitted inhibition curve with a large enough effect; inconclusive means small, poorly fitted or top-dose-only effect; further: potency means the concentration at half of the fitted maximal effect; nearly all actives have a fitted effect of over 60% in size
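Compound is pinned into ATP-containing buffer (10 uM ATP, imidazole pH 7.2, 7 mM MgCl2). Kinase-Glo luciferase reagent is then added. Light output is recorded following an 8-min room-temperature incubation.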
IMPase inh: qHTS Assay for Identifying the Cell-Membrane Permeable IMPase Inhibitors; 120,000 tested, under 10 active; CHO-M1 cells, IP1 accumulation, HTRF TR-FRET ratio; inhibition (IP1 accumulation), % at 46.1 µM; active means well fitted curve in the direction sought with a large enough effect in the signal ratio, not every such curve was filed as active; inconclusive means small, poorly fitted or top-dose-only effect, or a change in a side signal; inactive means no such curve, though single readings can be large or run the other way; the % refers to the signal ratio;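 further: cells stimulated with carbachol in lithium chloride buffer; plate controls were DMSO basal wells for no effect and reference inhibitor wells for full effect; higher means more IMPase inhibition seen as more IP1 and lower FRET ratio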
Target sequence (P97697 whole entry, looked up): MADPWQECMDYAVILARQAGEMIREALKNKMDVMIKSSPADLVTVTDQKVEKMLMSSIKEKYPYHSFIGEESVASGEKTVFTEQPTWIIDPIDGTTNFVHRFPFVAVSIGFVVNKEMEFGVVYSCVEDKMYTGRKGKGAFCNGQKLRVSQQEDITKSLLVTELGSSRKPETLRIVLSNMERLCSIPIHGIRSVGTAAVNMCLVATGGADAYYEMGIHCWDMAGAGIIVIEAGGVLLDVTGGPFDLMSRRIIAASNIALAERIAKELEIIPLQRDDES
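CHO-M1 cells (CHO stably expressing M1 receptor), compound up to 46 uM final, stimulated with carbachol (50 uM as added) in buffer with 50mM LiCl, pH 7.4, 30 min at 37C. Cytosolic IP1 read by TR-FRET; AC50 from Hill fits.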
PNC inhibitor: High Content Assay for Compounds that inhibit the Assembly of the Perinucleolar Compartment; PC3M PTB-GFP, PNC prevalence imaging, 16 h; hits give low values; activity change (PNC), negative = inhibition, % at 10 µM; 140,000 compounds, 3.1% hits;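 active means readout at or below -70, meaning at least 70% loss of cells showing the perinucleolar compartment, a nuclear body marking cancer cells; inconclusive means readout between -30 and a set limit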;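 further: plate controls were DMSO wells for no effect and camptothecin positive control wells for full effect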
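Read-out is percentage of cells bearing a perinucleolar compartment, from automated 20x imaging of fixed, Hoechst-stained PC3M PTB-GFP cells. Cells were seeded 4 h, then exposed 16 h to compound (23 nl of library stock) in duplicate plates.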
HPGD inh: qHTS Assay for Inhibitors of HPGD (15-Hydroxyprostaglandin Dehydrogenase); purified HPGD, NADH fluorescence kinetic, PGE2 substrate; 15-hydroxyprostaglandin dehydrogenase [NAD(+)] (Homo sapiens), P15428; Potency, µM, for the others: top-dose activity change, negative = inhibition, most hits filed as inhibitors; 150,000 compounds, 4.3% hits; AID 894, 2007; further: potency means the concentration at half of the fitted maximal effect
Target sequence (P15428 whole entry, looked up): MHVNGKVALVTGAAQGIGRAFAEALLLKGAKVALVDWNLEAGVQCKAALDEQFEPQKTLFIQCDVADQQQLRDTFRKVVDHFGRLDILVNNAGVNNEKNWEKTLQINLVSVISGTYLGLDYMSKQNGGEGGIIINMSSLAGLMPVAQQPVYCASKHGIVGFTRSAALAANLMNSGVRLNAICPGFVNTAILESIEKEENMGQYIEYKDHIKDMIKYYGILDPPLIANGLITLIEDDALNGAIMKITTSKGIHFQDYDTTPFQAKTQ
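20 nM HPGD preincubated 15 min at room temperature with compound in 50 mM Tris-HCl pH 8, 0.01% Tween 20. Started with 1 mM NAD+ and 30 uM prostaglandin E2; NADH fluorescence (360/450 nm) read 5 times over 30-s intervals, last minus first.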
ALDH1A1 block: qHTS Assay for Inhibitors of Aldehyde Dehydrogenase 1 (ALDH1A1); Aldehyde dehydrogenase 1A1 (Homo sapiens), P00352; Purified ALDH1A1, NADH fluorescence, propionaldehyde substrate; Potency, µM (titrated, usually from 75.3 µM), without a hit: at the highest dose activity, negative = inhibition, usual class: inhibitors; 220,000 compounds, 7.3% hits;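 further: potency means the concentration at half of the fitted maximal effect; plate controls were no enzyme wells and a reference inhibitor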
LMNA splice mod: qHTS Assay for Modulators of Lamin A Splicing; HeLa LMNA splicing GFP/RFP minigene ratio, 48 h; Potency, µM (titrated, usually from 46.1 µM), for inactives: at the top dose ratio change, negative = inhibition, most hits filed as inhibitors; 200,000 compounds, 0.01% hits; AID 1487, 2009; active means well fitted inhibition curve with a large enough effect in the signal ratio, with a control signal flat, not every such curve was filed as active; inconclusive means small, poorly fitted or top-dose-only effect, or effect the other way, or a change in a side signal; the % refers to the signal ratio; further: potency means the concentration at half of the fitted maximal effect
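Read-out is the ratio of GFP to DsRed2 object intensity, acquired by 488 nm laser-scanning cytometry on HeLa lamin A-EGFP minigene reporter cells. Compound incubation 48 hrs at 37 °C in Opti-MEM with 2% FBS; DMSO 0.5% final.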
The depositor's hits bear a star; ? = inconclusive; . = no result given; [ ] = remark or other dose. Sampled rows, rich in hits. Any-hit rate of the full collection: about 10%. Unless noted, the call rests on the fitted dose curve; in most records, active means well fitted inhibition curve with a large enough effect (not every such curve was filed as active); inconclusive means small, poorly fitted or top-dose-only effect, or another doubt; inactive means no such curve, though single readings can be large or run the other way. Unless noted, on the % scale 0 is the no-effect control and ±100 the full control effect.

SMILES | KinaseGlo FLuc | IMPase inh | PNC inhibitor | HPGD inh | ALDH1A1 block | LMNA splice mod
O=C(c1ccccc1Cl)N1CCC(c2nc3c(nnn3Cc3ccco3)c(=O)[nH]2)CC1 | -2% | -13 | 4 | 14µM* | 28µM* | -10%
Cc1ccc(Cn2ccn(Cc3ccccc3F)c(=O)c2=O)cc1 | . | . | . | . | . | 1%[46 µM]
O=C(C[n+]1cn(C(F)F)c2ccccc21)c1ccc(OC(F)F)cc1 | -2% | . | . | . | 9.5µM* | ?
Cc1ccc(-n2nc(C)c(Sc3ccccc3[N+](=O)[O-])c2N)cc1 | 1% | . | -15 | ? | 10µM* | ?
CCSc1nnc(-c2ccc(Cl)cc2Cl)o1 | -9% | 9 | -4 | 14µM* | ? | 5%
O=C(NCc1ccccc1)c1ccc2c(=O)n(CCCN3CCCC3=O)c(=S)[nH]c2c1 | -1% | -7 | -13 | -11% | 4.5µM* | 11%
COc1ccc(-c2nc(C)c(CCNC(=O)c3cccc(C)c3)s2)cc1OC | . | . | . | . | . | -3%[46 µM]
Cc1ccc(C)c(NC(=O)CCC(=O)NNC(=S)Nc2ccccc2)c1 | 1% | . | . | . | 5% | 14%[46 µM]
CCOC(=O)CNC(=S)N(Cc1ccccc1F)C1CCCCC1 | 1% | . | . | . | ? | .
CC(C)COc1ccc(C(=O)NC(CC(C)C)C(=O)O)cc1 (centres undefined) | . | 10 | 25 | . | 2% | -4%
CCOC(=O)N1CCc2c(sc(NC(=O)c3ccc(S(=O)(=O)N4CCCC4)cc3)c2C#N)C1 | 0% | 2 | ? | -21% | ? | ?
CN(C)S(=O)(=O)c1ccc(NC(=O)CN2CCCc3ccccc32)cc1 | 1% | . | . | . | 18µM* | .
O=C1C=C(NNC(=O)c2ccncc2)CC(c2ccccc2)C1 (centres undefined) | 1% | . | . | . | 8.9µM* | 3%[46 µM]
O=C(c1ccc(COc2ccccc2Br)cc1)N1CCCCCC1 | -2% | . | . | . | -2% | .
COC(=O)CSc1nnc(C)n1-c1ccc(C)cc1 | 1% | -6 | -19 | 6% | 12% | 0%
Cc1ccc(NC(=O)C(C)Sc2nc(=O)cc(N)n2-c2cccc(C)c2)cc1 (centres undefined) | . | -3 | . | . | . | .
COc1ccc(C(=O)NCC23C=CC(O2)C2C(=O)N(Cc4ccccc4)C(=O)C23)cc1 (centres undefined) | 0% | 15 | -20 | -7% | 7.9µM* | -13%
O=[N+]([O-])c1cc2c(c(CSc3nnc4ccccn34)c1)OCOC2 | -1% | . | 32 | -15% | ? | -13%
CCSC1=C(C#N)C(c2cccc(O)c2)CC(=O)N1 (centres undefined) | 0% | -5 | 1 | -13% | -3% | 4%
O=C(NC1(C(F)(F)F)NC(=O)N(CCc2ccccc2)C1=O)c1ccccc1Cl (centres undefined) | . | -4 | . | . | . | .
CCn1ncc(Cl)c1C(=O)Nc1ccncc1 | -1% | 3 | -114* | -17% | -4% | 19%
CCc1c(C)sc(NC(=O)OC)c1C(N)=O | -7% | -2 | -9 | -25% | -1% | 16%
COC(=O)N[C@@H](/C=C/c1ccccc1)[C@@H](C)[N+](=O)[O-] | 4% | . | . | -9% | 5% | .
CCCSC1=C(C#N)C(c2cc(OC)ccc2OC)CC(=O)N1 (centres undefined) | 3% | -14 | 16 | 22µM* | -3% | -5%
CN1/C(=C\C=C(/C#N)C(=O)Nc2ccccc2F)C(C)(C)c2ccccc21 | 0% | . | -83* | -8% | -5% | ?
SMILES | KinaseGlo FLuc | IMPase inh | PNC inhibitor | HPGD inh | ALDH1A1 block | LMNA splice mod
O=C(Cc1n[nH]c(=O)c2ccccc12)Nc1ccc(-c2nnc3n2CCCCC3)cc1 | 2% | 6 | 45 | 10µM* | 16µM* | 2%
CCn1c(SCC(=O)N2CCOCC2)nc(O)cc1=O | 1% | 3 | 25 | -28% | 6% | -6%
CCCCCCCCCCCCCCC[C@@H](O)[C@H](CO)NC(=O)CCCCCCC | 0% | . | . | -4% | -9% | .
CC1CCCCN1C(=O)Nc1cccc(Cl)c1 (centres undefined) | -5% | 0 | ? | 22µM* | 22µM* | 1%
COc1ccc(C2C(C(=O)N3CCN(C)CC3)c3ccccc3C(=O)N2C2CCCCC2)cc1 (centres undefined) | -1% | 0 | ? | -3% | -1% | 1%
CC(C)C[C@@H](CC(=O)N[C@@H](CCC(=O)O)CC(=O)O)NC(=O)[C@@H]1CCCC[C@H]1NC(=O)C[C@H](CCCN)NC(=O)C[C@H](CO)NC(=O)[C@@H]1CNCC[C@H]1N | 2% | . | . | -7% | 6% | .
COc1ccc(NC(=O)CSC2=Nc3ccccc3C3=NC(CC(=O)NCCc4ccccc4)C(=O)N23)cc1 (centres undefined) | . | . | . | . | . | 3%[46 µM]
O=c1oc(Nc2ccccc2Cl)nc2ccccc12 | -2% | . | . | . | ? | .
CC(NC(=O)C(NC(=O)C1CCCN1C(=O)OC(C)(C)C)C(C)C)C(N)=O (centres undefined) | 0% | -6 | -94* | -9% | 8% | 1%
O=C(COc1cccc(Cl)c1)NNC(=S)Nc1ccccc1 | 3% | -8 | -21 | -17% | 15% | -3%
NC(N)=NCCC[C@H](NC(=O)[C@@H](N)Cc1ccc(O)cc1)C(=O)O | . | . | . | . | -8% | .
CCC(C)NC(=O)CCSCCC(=O)NC(C)CC (centres undefined) | -1% | . | -104* | -15% | 1% | -5%
O=C(Nc1sc2c(c1C(=O)O)CCC2)c1ccc(F)cc1 | -3% | . | . | . | -7% | -18%[46 µM]
COc1ccc(C(=O)N2CCN(C(=O)c3ccncc3)CC2)cc1 | 6% | 1 | 65 | -7% | 9% | 5%[0.0737 µM]
CCOc1ccc2nc(N3CCC(C(=O)N4CCN(C(=O)c5ccco5)CC4)CC3)sc2c1 | -4% | 7 | -14 | -1% | 16µM* | ?
O=S(=O)(Cc1ccccc1)N1CCCC1 | 7% | -5 | -100* | -14% | 3% | 7%
COc1ccc(-n2nc(C(=O)NCC(=O)NCC3CCCO3)c3ccccc3c2=O)c(OC)c1 (centres undefined) | . | 0 | ? | . | 13µM* | 2%
N#Cc1cccc(N=c2ssnc2Cl)c1 | -7% | . | . | . | 1.3µM* | ?
N#C/C(=C\c1cn(-c2ccccc2)nc1-c1cc2ccccc2o1)c1nc2ccccc2[nH]1 | 1% | . | -11 | -18% | ? | 1%
CNc1ncnc2c1ncn2[C@H]1C[C@H](O)[C@@H](CO)O1 | . | . | . | . | 8% | .
Cc1sc2ncnc(SCC(=O)NCC(C)C)c2c1C | -3% | 2 | 27 | 16µM* | -2% | -3%
O=C(CN(CC1CCCO1)C(=O)CNS(=O)(=O)c1ccccc1)NCc1ccco1 (centres undefined) | -3% | . | . | . | 8% | .
COc1ccc(N=C2NC(=O)/C(=C\c3ccco3)S2)cc1 | -1% | . | . | . | ? | 0%[46 µM]
CC[n+]1c(/C=C2/C=C(C)CC(C)(C)C2)sc2ccc(OC)cc21 | -9% | 9 | -30 | -26% | 8.9µM* | ?
N#Cc1c(SCC(=O)N2CCCCC2)nsc1SCC(=O)N1CCCCC1 | 4% | 6 | 18 | 13µM* | 18µM* | -3%
Oc1ccc(C2C(c3ccccc3)=NN=C(c3ccccc3F)N2O)c(O)c1 (centres undefined) | 3% | . | 48 | -3% | 8.9µM* | ?
